The full ranking holds about 33,000 sequences; the median of “e-score” is about -0.053, and the highest 2% start at about 0.38. The sample holds the highest values, similar sequences and a random draw of the others, so the mix is not that of the screen.
Target: T1, SIX1 homeodomain (reference allele) (human, UniProt Q15475 108-198)
T1 sequence: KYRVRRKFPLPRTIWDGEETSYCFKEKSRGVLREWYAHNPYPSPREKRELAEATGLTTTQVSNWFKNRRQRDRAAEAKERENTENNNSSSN
Experiment: universal protein binding microarray; Universal all-10-mer PBM (8x60K, AMADID 030236), 300 nM GST-tagged protein, Alexa Fluor 488 anti-GST; buffer, salt, pH and temperature not stated (as in Berger); high values mean tight binding
Conditions: protein: ivt; tags: N-terminal GST; dsDNA, one strand shown
Method in brief: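 Duplicate protein binding microarrays (universal 'all 10-mer', 8×60K format) were incubated with GST-tagged homeodomains at 300 nM final concentration. Binding was quantified as 8-mer E-scores with the Universal PBM Analysis Suite.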

| Sequence | binding signal |
| --- | --- |
| AGGTGTAA | 0.165 ± 0.116 E-score |
| CGAATCGA | 0.182 ± 0.0398 E-score |
| GCTAATCC | 0.208 ± 0.0144 E-score |
| CGATCCGA | 0.396 ± 0.0357 E-score |
| ATCACGCC | 0.26 ± 0.00476 E-score |
| CACAGATC | 0.277 ± 0.0367 E-score |
| ATACCCAG | 0.382 E-score |
| ACACCTCG | 0.3009 ± 0.00176 E-score |
| GGATACCA | 0.426 ± 0.0353 E-score |
| ATAGGCAG | 0.184 ± 0.025 E-score |
| AGATCCCC | 0.384 ± 0.0161 E-score |
| CCATGAGA | 0.242 ± 0.0275 E-score |
| GAGCCATA | 0.183 ± 0.0105 E-score |
| GATTATCC | 0.329 ± 0.00414 E-score |
| ATCAATCG | 0.266 ± 0.0101 E-score |
| CGGTGTCA | 0.471 ± 0.00725 E-score |
| CTATCGTA | 0.266 ± 0.0154 E-score |
| ACCGGGAT | 0.313 ± 0.0258 E-score |
| GGTATTCA | 0.3 ± 0.0073 E-score |
| GGGATCAC | 0.445 ± 0.0186 E-score |
| CGTGTCAC | 0.1957 ± 0.000728 E-score |
| CGATCACG | 0.251 ± 0.0416 E-score |

| Sequence | binding signal |
| --- | --- |
| GCATCGGA | 0.161 ± 0.101 E-score |
| CTGATCCA | 0.357 ± 0.0346 E-score |
| GGTGTCGA | 0.408 ± 0.0576 E-score |
| AACTGGAT | 0.172 ± 0.0594 E-score |
| TACCAGTA | 0.201 ± 0.0209 E-score |
| ATGGATCC | 0.362 ± 0.0547 E-score |
| ATCAAATA | 0.239 ± 0.0859 E-score |
| CACCGGTG | 0.196 ± 0.0172 E-score |
| AGCTATAC | 0.235 ± 0.02 E-score |
| GATCCCAA | 0.275 ± 0.0231 E-score |
| AAGATACC | 0.426 ± 0.0219 E-score |
| ATACGAGG | 0.232 ± 0.0433 E-score |
| AGTAGATA | 0.334 ± 0.0532 E-score |
| AATGAGAT | 0.278 ± 0.0395 E-score |
| ATACCCAC | 0.392 E-score |
| CCCAGATC | 0.38 ± 0.0205 E-score |
| ACTATCCG | 0.35 ± 0.00425 E-score |
| GATCGCCC | 0.379 ± 0.00824 E-score |
| CGGATCTC | 0.342 ± 0.0442 E-score |
| ACCCGGGA | 0.311 ± 0.0112 E-score |
| AGATCAGA | 0.215 ± 0.0541 E-score |
| GATACGAA | 0.335 ± 0.00345 E-score |

| Sequence | binding signal |
| --- | --- |
| CTATCATA | 0.341 ± 0.0419 E-score |
| CGTGTATC | 0.404 ± 0.0303 E-score |
| AGATATGA | 0.291 ± 0.0439 E-score |
| GCAGGAGA | 0.153 ± 0.0104 E-score |
| AACACCAC | 0.255 ± 0.026 E-score |
| GTATAAAC | 0.185 ± 0.0191 E-score |
| ATCCAGTC | 0.179 ± 0.0594 E-score |
| ATCAACAG | 0.209 ± 0.0732 E-score |
| GATAGGCC | 0.209 ± 0.0213 E-score |
| CGCCGATC | 0.258 ± 0.0126 E-score |
| GATACCGA | 0.4164 ± 0.00268 E-score |
| ATATACCC | 0.446 ± 0.0125 E-score |
| AGGATCTG | 0.244 ± 0.0478 E-score |
| ATGTCTCA | 0.2 ± 0.0211 E-score |
| ACTATCCA | 0.241 ± 0.0211 E-score |
| ACGATCCA | 0.284 ± 0.0277 E-score |
| CCACACCG | 0.151 ± 0.104 E-score |
| ACACCGCA | 0.351 ± 0.043 E-score |
| AGGATCGG | 0.32 ± 0.0208 E-score |
| CTACTATA | 0.153 ± 0.00888 E-score |
| CGAGATCG | 0.207 ± 0.0304 E-score |
| ATCCCGGG | 0.345 ± 0.0141 E-score |

| Sequence | binding signal |
| --- | --- |
| AGATAGGG | 0.263 ± 0.0607 E-score |
| AGATAAAG | 0.183 ± 0.0397 E-score |
| CCCATGGG | 0.152 ± 0.0229 E-score |
| GCGTATCA | 0.481 ± 0.00534 E-score |
| CCCAAGCA | 0.263 ± 0.00886 E-score |
| TACACCCA | 0.341 ± 0.0149 E-score |
| GATCCTCC | 0.381 ± 0.0158 E-score |
| ATATCCGA | 0.429 ± 0.0108 E-score |
| CATACCCG | 0.259 ± 0.0615 E-score |
| CGTATTCA | 0.265 ± 0.0108 E-score |
| ATAGGATG | 0.211 ± 0.00535 E-score |
| AGATCCTC | 0.329 ± 0.0109 E-score |
| CCGGCTAA | 0.178 ± 0.0089 E-score |
| ATCGCAAC | 0.198 ± 0.0486 E-score |
| GATCTAGC | 0.215 ± 0.0211 E-score |
| ATATCAAA | 0.374 ± 0.0809 E-score |
| ATCATTGA | 0.2801 ± 0.000297 E-score |
| GTAATATA | 0.226 ± 0.0387 E-score |
| AGATACCT | 0.42 ± 0.0259 E-score |
| GAGATCAA | 0.31 ± 0.0391 E-score |

Source: paper PMC10668032, “Altered binding affinity of SIX1-Q177R correlates with enhanced WNT5A and WNT pathway effector expression in Wilms tumor”
